Measurements published in PubChem BioAssay AID504766 (The Scripps Research Institute Molecular Screening Center, 2011).
Among all 340,000 compounds or so, about 3,400 (1%) were called active. Only a selection was taken, and actives are over-represented in it overall. Unmarked numbers belong to inactive results.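 How the source made its calls: active means inhibition above the mean over all tested compounds plus 3 SD (cut at about 4.2% in these data); inactive means the rest.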

biological target: Nuclear receptor subfamily 0 group B member 1 (Homo sapiens) (UniProt P51843); assay: DAX1 (NR0B1) inhibitors, primary screen, cell-based, HEK293, Gal4-DAX1, luciferase luminescence (AID 504766); conditions: HEK293 Gal4-DAX1 luciferase reporter, at 6.75 µM, hits give high values;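 further: 0% = DAX1-transfected cells with DMSO and 100% = empty-vector control cells with DMSO; inhibition shows as a rise in luminescence from relieved DAX1 repression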
Sequence (P51843 207-470 limits assumed): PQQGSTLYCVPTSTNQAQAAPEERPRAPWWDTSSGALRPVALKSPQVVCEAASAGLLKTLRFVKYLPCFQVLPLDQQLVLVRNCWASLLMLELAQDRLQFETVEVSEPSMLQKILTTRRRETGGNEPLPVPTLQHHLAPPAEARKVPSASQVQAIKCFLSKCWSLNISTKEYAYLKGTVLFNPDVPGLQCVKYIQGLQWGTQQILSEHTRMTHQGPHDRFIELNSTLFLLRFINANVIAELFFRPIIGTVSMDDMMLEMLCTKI

| Structure (SMILES) | inhibition |
| --- | --- |
| Nc1cccc(-c2cc(-c3ccccc3)nc(-c3cccc(N)c3)n2)c1 | -0.66% |
| O=C(NCCN1CCOCC1)C1CCN(S(=O)(=O)c2ccccc2)CC1 | 4.19% |
| CC1(C)CN(CCc2ccccc2)C(=O)[C@H]1CC(=O)Nc1ccc(Br)cc1 | 0.23% |
| O=C1[C@H]2[C@@H](c3ccc(C(F)(F)F)cc3)N[C@]3(CCCN(Cc4ccc(Br)cc4)C3=O)[C@H]2C(=O)N1Cc1ccccc1 | -0.81% |
| O=C1c2ccccc2C(=O)c2c1cccc2N1CCN(CCO)CC1 | 0% |
| O=[N+]([O-])c1ccc(C(S(=O)(=O)Cc2ccccc2)S(=O)(=O)Cc2ccccc2)cc1 | 1.99% |
| CCN(Cc1ccncc1)C(=S)Nc1ccccc1C | 0.81% |
| Cc1ccc(-c2ccc(CN3C(C(C)C)C(=O)N(Cc4cn(CCC5OCCO5)nn4)CCS3(=O)=O)cc2)cc1 (stereo not drawn) | -1.47% |
| CCCCCCn1c(=O)n2n(c1=O)C[C@]1(OC(=O)NCc3ccc(OC)c(OC)c3)CN(S(=O)(=O)c3ccc(C)cc3)C[C@]1(O)C2 | -0.07% |
| C[C@H]1CN([C@@H](C)CO)C(=O)CCCn2nncc2CO[C@@H]1CN(C)Cc1ccc(Oc2ccccc2)cc1 | -1.44% |
| Cc1cc(Nc2ccc(Br)cc2)nc2ccccc12 | 5.55% (active) |
| C[C@H]1NS(=O)(=O)c2cc(Cl)ccc2O[C@@H]1c1ccccc1 | -0.34% |
| C[C@@H]1CCCCO[C@H](CN(C)Cc2ccccc2)[C@@H](C)CN([C@H](C)CO)C(=O)c2cc(NS(=O)(=O)c3ccc(Cl)cc3)ccc2O1 | -0.88% |
| N#CCCN(C(=S)Nc1ccc(Cl)c(Cl)c1)C1CCCCC1 | -0.53% |
| O=C(NNC(=O)c1ccc2ccccc2c1)c1ccc(Cl)cc1 | -1.29% |
| COc1ccc(Cl)cc1NC(=O)CN(C)C(=O)c1cn(-c2ccccc2)nc1-c1cccs1 | -0.65% |
| Cc1ccc(/C(N)=N/OC(=O)COc2ccc(Cl)c(C)c2)cc1 | -0.49% |
| C[C@H](CO)N1C[C@H](C)[C@@H](CN(C)S(=O)(=O)c2ccc(F)cc2)OCc2cnnn2CCCC1=O | 0.91% |
| COc1ccc(-c2ccc(CN3C(CC(C)C)C(=O)N(Cc4cn(CC5CCCCC5)nn4)CCS3(=O)=O)cc2)cn1 (stereo not drawn) | -0.76% |
| Cc1nc2ccccn2c(=O)c1NC(=O)c1ccc(Br)o1 | 1.03% |
| COc1ccc(S(=O)(=O)N(C)C)cc1NC(=O)COC(=O)c1n[nH]c2ccccc12 | -0.33% |
| O=C1CCC(C(=O)OCC(=O)Nc2ccc(OC(F)F)cc2)=NN1 | 0.5% |
| NC1=CC(=O)C(=O)c2cccnc21 | -3.86% |
| Oc1ccccc1-c1cc(-c2ccc(Cl)cc2)n[nH]1 | 3.28% |
| COc1ccc(C(=O)NCC2CCCO2)cc1S(=O)(=O)NCc1ccc(Cl)cc1 (stereo not drawn) | 0% |

| Structure (SMILES) | inhibition |
| --- | --- |
| O=C(CN1CCN(Cc2ccccc2)CC1)NC(c1ccccc1)c1ccccc1 | -1.74% |
| COCCNC(=O)COc1ccc(N(C)S(=O)(=O)c2ccc3ccccc3c2)cc1 | -1.92% |
| O=C(CSC(=S)N1CCCCC1)c1c(F)cccc1F | 8.18% (active) |
| Cc1cc(C)n(-c2ccc3nncn3n2)n1 | 0.66% |
| COCC1CCCCN1C(=O)c1cc(COc2ccc(C)c(C)c2)on1 (stereo not drawn) | 2.51% |
| CSc1ncnc2c1ncn2CCCNCc1ccco1 | 0.14% |
| CNS(=O)(=O)c1ccc(NC(=O)Nc2ccc3c(c2)OCO3)cc1 | 4.23% (active) |
| COc1ccc(C(=O)OCC(=O)NCCCc2ccccc2)cc1OC | -0.04% |
| CC(OC(=O)c1cccc(S(=O)(=O)N2CCOCC2)c1)C(=O)NCC1CCCCC1 (stereo not drawn) | 0.27% |
| COc1ccc(N2C(=O)c3ccccc3NC2c2ccc(OC)c(CN3CCOCC3)c2)cc1 (stereo not drawn) | 3.5% |
| COC(=O)C(C)NC(=O)COc1ccc2ccccc2c1 (stereo not drawn) | 4.35% (active) |
| CCCNC(=O)C1CC(=O)N(c2ccc(OCc3ccccc3)cc2)C1 (stereo not drawn) | 2.8% |
| NC(=O)C1CCCN(CC(=O)N2CCN(c3ccccc3)CC2)C1 (stereo not drawn) | 6.46% (active) |
| COc1ccc(CCNC(=O)CSc2nnc3ccc(-c4ccncc4)nn23)cc1 | 2.31% |
| COc1ccc(Cn2c(=O)cc(C)[nH]c2=S)cc1 | 4.43% (active) |
| COc1ccc(NC(=O)NCc2ccc3c(c2)OCO3)c(OC)c1 | 0.03% |
| C[C@@H]1CN([C@H](C)CO)C(=O)CCCn2cc(nn2)CO[C@H]1CN(C)S(=O)(=O)c1ccc(Oc2ccccc2)nc1 | 0.73% |
| COc1cc(C(=O)N2CCOC23CCN(Cc2ccccc2)CC3)cc(OC)c1OC | 2.69% |
| O=C(CSc1nnc2ccc(-c3ccncc3)nn12)N1CCCCC1 | 4.62% (active) |
| Cn1c(=O)n(C)c2cc(C(=O)Nc3ccc(Br)cc3)ccc21 | 4.79% (active) |
| COc1ccc(-c2noc(CCC(=O)N3CCN(c4cccc(C)c4)CC3)n2)cc1 | 0.39% |
| COc1cccc(OCC(=O)NNC(=O)c2cnccn2)c1 | 5.68% (active) |
| N#Cc1c(NC(=O)C2CC(Cl)=CCC2C(=O)O)sc2c1CCCCC2 (stereo not drawn) | -0.39% |
| COc1ccc(NC(=O)CCC(=O)N2CCN(S(=O)(=O)c3ccc(C)cc3)CC2)c(OC)c1 | -2% |
| COc1ccc(C(=O)NC(=S)NC2CCCCC2)cc1 | 1.16% |

| Structure (SMILES) | inhibition |
| --- | --- |
| CC(C)N=C1CCCC1C(=S)SSC(=S)C1CCCC1=NC(C)C (stereo not drawn) | -3.43% |
| CC(=O)Nc1ccccc1NC(=O)c1cc(C)cc(C)c1 | 0.39% |
| Cc1ccc(-c2csc(NC(=O)C3=COCCO3)n2)cc1C | -1.52% |
| N#Cc1ccc(OCC(=O)Nc2nc(-c3ccccn3)cs2)cc1 | -0.76% |
| CC(=O)N1C(=O)C2(Nc3ccccc3N2)c2ccccc21 | 0.59% |
| Cc1nc2c(ncn2-c2ccccc2)c(=O)n1NC(=O)CN1CCCC1 | 8.39% (active) |
| COC(=O)C1NN=C(C(=O)c2ccc(Br)cc2)C1c1cccc(Br)c1 (stereo not drawn) | 5.4% (active) |
| COc1cccc(OC)c1C(=O)Nc1ccc2c(c1)n(C)c(=O)n2C | 1.46% |
| COc1ccc(C2Nc3ccccc3C(=O)N2c2ccc(Cl)cc2)cc1Cn1cc([N+](=O)[O-])cn1 (stereo not drawn) | 4.6% (active) |
| O=C(OCc1ccccc1)N1CCC2CC1c1ccc(-c3ccc4c(c3)OCO4)cc12 (stereo not drawn) | 0.14% |
| CCOC(=O)C(C(=O)c1ccccc1)C(c1ccccc1)c1nccc2ccccc12 (stereo not drawn) | -0.83% |
| Cc1cccc(NC(=O)C(C)SCc2ccccc2)c1 (stereo not drawn) | -1.2% |
| CCCc1c(C)nc2scc(-c3ccc(Cl)cc3)n2c1=O | 1.4% |
| COc1ccc2c(c1)CCCO[C@]21O[C@H](CCO)C[C@H](O)[C@H]1O | 0.36% |
| COc1ccc2c(c1OC)C(=O)OC2Nc1nc(-c2ccccc2)cs1 (stereo not drawn) | 0.66% |
| O=C(NCCc1cccc(F)c1)C1CC(O)CN1C(=O)Nc1ccccc1 (stereo not drawn) | 0.98% |
| CC(=O)c1sc(N/N=C/c2ccc(C(C)C)cc2)nc1C | 0.37% |
| OCCC1CN(Cc2cccc(OC3CCCC3)c2)CCN1Cc1ccsc1 (stereo not drawn) | 5.86% (active) |
| CC(CCc1ccccc1)NC(=O)c1ccc(Br)o1 (stereo not drawn) | -0.46% |
| C[C@@H]1CN([C@H](C)CO)C(=O)CCCn2nncc2CO[C@@H]1CN(C)S(=O)(=O)c1cccc(C#N)c1 | 2.66% |
| O=C(Nc1ccc(C2CC2(Cl)Cl)cc1)c1cccc([N+](=O)[O-])c1 (stereo not drawn) | 4.49% (active) |
| COc1ccc(S(=O)(=O)N2CCN(CC(=O)N3CCNC3=O)CC2)cc1OC | 0.75% |
| CC1CC(NC(=S)N(C)C)CC(C)(C)C1 (stereo not drawn) | 1.5% |
